Legend:
Assay in all cases: cell proliferation relative to vehicle (% of vehicle); higher = less growth inhibition
Settings in all cases: 72 h
[1] = system: U2932 TK216-resistant clone 2
Outline: (§1)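 A library of 348 targeted inhibitors was screened against the ABC-DLBCL cell line U2932, using parental cells and two clones made resistant to an ETS-targeting agent through repeated exposure over almost a year. The cells were cultured at 37°C and 5% CO2 in medium containing 10% FBS and treated at 500 nM or 50 nM for 72 h, after which MTT was added for 4 h, stopped with 25% SDS, and absorbance was read on a Cytation 3. Proliferation is given as the percentage of proliferating cells relative to the vehicle, DMSO.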

[2] = system: U2932 TK216-resistant clone 3
Outline: as §1

U2932 parental = system: U2932 parental
Outline: as §1

SMILES | cell proliferation ([1]; 50 nM) | cell proliferation ([1]; 500 nM) | cell proliferation ([2]; 50 nM) | cell proliferation ([2]; 500 nM) | cell proliferation (U2932 parental; 50 nM) | cell proliferation (U2932 parental; 500 nM)
CO[C@H]1C[C@@H]2CC[C@@H](C)[C@@](O)(O2)C(=O)C(=O)N2CCCC[C@H]2C(=O)O[C@H]([C@H](C)C[C@@H]2CC[C@@H](OCCO)[C@H](OC)C2)CC(=O)[C@H](C)/C=C(\C)[C@@H](O)[C@@H](OC)C(=O)[C@H](C)C[C@H](C)/C=C/C=C/C=C/1C [Everolimus (RAD001)] | 65.8 | 65.5 | 64.2 | 66.5 | 55.5 | 59.1
COc1cc2c(c(OC)c1OC)-c1c(cc3c(c1OC)OCO3)CC(C)C(C)C2 (centres undefined) [Schisandrin B (Sch B)] | 99.1 | 104 | 108 | 97.6 | 97.2 | 95.9
CC(=O)Nc1cccc(-n2c(=O)n(C3CC3)c(=O)c3c(Nc4ccc(I)cc4F)n(C)c(=O)c(C)c32)c1 | 103 | 105 | 98.2 | 93.7 | 92.9 | 94.4
CO[C@H]1C[C@@H]2CC[C@@H](C)[C@@](O)(O2)C(=O)C(=O)N2CCCC[C@H]2C(=O)O[C@H]([C@H](C)C[C@@H]2CC[C@@H](O)[C@H](OC)C2)CC(=O)[C@H](C)/C=C(\C)[C@@H](O)[C@@H](OC)C(=O)[C@H](C)C[C@H](C)/C=C/C=C/C=C/1C [Rapamycin (Sirolimus)] | 62.4 | 62.1 | 60.3 | 59.4 | 58.2 | 58.9
Cn1c(Nc2ccc(C(F)(F)F)cc2)nc2cc(Oc3ccnc(-c4ncc(C(F)(F)F)[nH]4)c3)ccc21 | 96.1 | 80.7 | 98.8 | 96.7 | 95.6 | 88
CC(C)C[C@H](NC(=O)[C@H](CCc1ccccc1)NC(=O)CN1CCOCC1)C(=O)N[C@@H](Cc1ccccc1)C(=O)N[C@@H](CC(C)C)C(=O)[C@@]1(C)CO1 [Carfilzomib (PR-171)] | -2.48 | -4.13 | -2.24 | -4.17 | -1.34 | -1.99
CCCCCCCCCCCCCCCCCCOP(=O)([O-])OC1CC[N+](C)(C)CC1 [Perifosine (KRX-0401)] | 98.7 | 93.4 | 113 | 110 | 96.7 | 102
CCC[C@H](NC(=O)/C(C#N)=C/c1cccc(Br)n1)c1ccccc1 [Degrasyn (WP1130)] | 105 | 102 | 106 | 94.8 | 92.5 | 86.4
COc1ccc(-n2c(SCCCN3C(=O)c4cccc5cccc(c45)C3=O)nnc2-c2ccncc2)cc1 | 106 | 97.3 | 104 | 99.4 | 94.3 | 94.5
CC[C@H](CO)Nc1nc(NCc2ccccc2)c2ncn(C(C)C)c2n1 [Roscovitine (Seliciclib,CYC202)] | 105 | 102 | 107 | 107 | 99.6 | 106
CC(C=CC(=O)NO)=CC(C)C(=O)c1ccc(N(C)C)cc1 (centres undefined) [Trichostatin A (TSA)] | 68.3 | 8.5 | 74.5 | 4.96 | 67.2 | 2.14
Cc1[nH]c(/C=C2\C(=O)Nc3ccc(S(=O)(=O)Cc4c(Cl)cccc4Cl)cc32)c(C)c1C(=O)N1CCC[C@@H]1CN1CCCC1 | 108 | 92.4 | 103 | 90.5 | 102 | 96.8
Cc1cccc(-c2[nH]c(CNc3ccccc3F)nc2-c2ccc3ncnn3c2)n1 | 106 | 102 | 99.6 | 106 | 104 | 98.6
CC(C)(C(=O)NCC(F)(F)C(F)(F)F)C(=O)N[C@@H]1C(=O)Nc2ccccc2-c2ccccc21 | 105 | 109 | 105 | 100 | 98.7 | 86.5
C[C@H](NC(=O)/C(C#N)=C/c1cccc(Br)n1)c1ccccc1 | 108 | 111 | 109 | 102 | 105 | 102
C=CCNC1=C2C[C@@H](C)C[C@H](OC)[C@H](O)[C@@H](C)/C=C(\C)[C@H](OC(N)=O)[C@@H](OC)/C=C\C=C(/C)C(=O)NC(=CC1=O)C2=O [17-AAG (Tanespimycin)] | 103 | 115 | 105 | 114 | 96.7 | 107
COc1ccc2c(Oc3ccc(NC(=O)c4c(C)n(CC(C)(C)O)n(-c5ccccc5)c4=O)nc3)ccnc2c1 | 102 | 103 | 95.4 | 97.4 | 103 | 97
N=C1NC(=O)/C(=C/c2ccc(O)cc2)S1 [Mirin] | 103 | 94.6 | 107 | 102 | 90.9 | 97.3
CCc1ccc(/C=C2/SC(=S)NC2=O)cc1 | 105 | 103 | 102 | 99.4 | 94.2 | 104
O=c1cc(-c2cccc3c2Sc2ccccc2S3)oc(N2CCOCC2)c1 | 108 | 102 | 98.8 | 95.3 | 102 | 103

SMILES | cell proliferation ([1]; 50 nM) | cell proliferation ([1]; 500 nM) | cell proliferation ([2]; 50 nM) | cell proliferation ([2]; 500 nM) | cell proliferation (U2932 parental; 50 nM) | cell proliferation (U2932 parental; 500 nM)
CN1CCC(Nc2nc(Nc3ccc(Oc4ccccc4)cc3)c3c(=O)[nH]cc(Br)c3n2)CC1 | 100 | 83.1 | 99.4 | 83.4 | 89.6 | 85.5
COc1cc(Nc2nc3ccccc3nc2NS(=O)(=O)c2ccc(NC(=O)c3ccc(C)c(OC)c3)cc2)cc(OC)c1 | 98.5 | 106 | 104 | 103 | 105 | 104
O=C(Nc1cc(C(F)(F)F)cc(C(F)(F)F)c1)c1cc(Cl)ccc1O | 103 | 104 | 109 | 102 | 102 | 101
C[C@]12CC[C@@H]3c4ccc(O)cc4C[C@@H](CCCCCCCCC[S+]([O-])CCCC(F)(F)C(F)(F)F)[C@H]3[C@@H]1CC[C@@H]2O (some centres undefined) [Fulvestrant] | 98.2 | 101 | 103 | 104 | 98.8 | 93.9
c1ccc(Cn2c(-c3ccc(OC[C@H](C4CCNCC4)n4c(-c5ccccc5)nc5ccccc54)cc3)nc3ccccc32)cc1 [Deltarasin] | 102 | 88 | 98.8 | 83.6 | 103 | 91.4
Oc1ccc(Nc2nc(-c3ccc(Cl)cc3)cs2)cc1 | 109 | 94.9 | 111 | 103 | 97 | 95.5
O=C(Nc1cccc(Nc2ncc(Br)c(NCCc3cnc[nH]3)n2)c1)N1CCCC1 | 95.7 | 87 | 103 | 77 | 99.6 | 68.1
Cc1cc([C@@H](C)Nc2ccccc2C(=O)O)c2nc(N3CCOCC3)cc(=O)n2c1 | 107 | 95 | 103 | 95.3 | 99.9 | 101
CC(C)C(=O)Nc1ccc([N+](=O)[O-])c(C(F)(F)F)c1 [Flutamide] | 90.7 | 87.2 | 97.2 | 98.3 | 89.3 | 87.6
CC(C)N(CCCNC(=O)Nc1ccc(C(C)(C)C)cc1)C[C@H]1O[C@@H](n2cc(Br)c3c(N)ncnc32)[C@H](O)[C@@H]1O | 108 | 100 | 105 | 96.1 | 96.7 | 100
CCCCNc1ncc2c(-c3ccc(CN4CCN(C)CC4)cc3)cn([C@H]3CC[C@H](O)CC3)c2n1 | 95.5 | 71.1 | 92 | 65.6 | 91.3 | 62.7
Cc1nnc(C(C)C)n1C1C[C@H]2CC[C@@H](C1)N2CC[C@H](NC(=O)C1CCC(F)(F)CC1)c1ccccc1 (stereo in doubt) [Maraviroc] | 107 | 99.6 | 96 | 101 | 88 | 89.6
Cn1cncc1[C@@](N)(c1ccc(Cl)cc1)c1ccc2c(c1)c(-c1cccc(Cl)c1)cc(=O)n2C [Tipifarnib] | 91.9 | 90.6 | 71.5 | 74.9 | 62.7 | 62.5
CNCc1ccc(-c2[nH]c3cc(F)cc4c3c2CCNC4=O)cc1 | 101 | 94.9 | 99.8 | 108 | 96.6 | 93.4
CC(=O)c1c(C)c2cnc(Nc3ccc(N4CCNCC4)cn3)nc2n(C2CCCC2)c1=O | 93.7 | 85.1 | 97.3 | 92.5 | 87.6 | 88.8
CNC(=O)c1cc(Oc2ccc(NC(=O)Nc3ccc(Cl)c(C(F)(F)F)c3)c(F)c2)ccn1 [Regorafenib (BAY 73-4506)] | 103 | 116 | 105 | 107 | 105 | 105
CN(C)CCOc1ccc(-c2nc(-c3ccncc3)c(-c3ccc4c(c3)CC/C4=N\O)[nH]2)cc1 | 93.3 | 89.5 | 96.6 | 97.4 | 93.3 | 94.8
CS(=O)(=O)CCNCc1ccc(-c2ccc3ncnc(Nc4ccc(OCc5cccc(F)c5)c(Cl)c4)c3c2)o1 | 101 | 85.9 | 94.2 | 84.4 | 96.6 | 97.3
CN1CCCN(C(=O)c2cccc(-c3ccc(/C=C4/C(=O)Nc5ccc(Cl)cc54)o3)c2)CC1 | 105 | 80.8 | 97 | 88.5 | 104 | 96.5

Reference: the supplement of paper PMC13172266
